# CtBP-E1A blk: CtBP/E1A binding inhibition; 340,000 compounds, 0.49% hits; activity change, % (concentration not given with the values); AID 651724; AlphaScreen GST-E1A/His-CtBP binding, 1536-well; active compounds read low; in the data active = activity change below about -65%; inconclusive = mostly about -30% to -63%
#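 Homogeneous bead-based format: GST-tagged E1A captured on glutathione donor beads, His-tagged CtBP on nickel acceptor beads; compounds precede bead addition by 2 h at 37 °C.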
# DT40 TDP1 no CPT: qHTS for Inhibitors of human tyrosyl-DNA phosphodiesterase 1 (TDP1): qHTS in cells in absence of CPT; 420,000 compounds, 15% hits; Potency, µM (titrated, usually from 46.2 µM), for the others: at the highest dose activity change, negative = growth inhibition, most hits filed as inhibitors; DT40 Tdp1-/- hTDP1 cells, no CPT, ATP luminescence, 48 h; AID 686978, 2013; also: potency is read from the fitted curve at half-maximal effect; nearly all actives have a fitted effect of over 55% in size
#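 Compound effects on proliferation are scored in DT40 Tdp1-/-;hTDP1 cells in the absence of CPT. ATP levels (CellTiter-Glo luminescence) are recorded after a ≥48 hr, 37 °C incubation.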
# DT40 TDP1 CPT: DT40-hTDP1 cell growth loss with CPT; chicken DT40 Tdp1-/-;hTDP1 cells + 20 nM CPT, ATP luminescence, 48 h; Potency, µM (doses to about 46.2 µM), inactives show at the highest dose activity change, negative = growth inhibition, actives largely listed as inhibitors; 420,000 compounds, 12% hits; also: potency is read from the fitted curve at half-maximal effect; nearly all actives have a fitted effect of over 55% in size
#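 Chicken DT40 Tdp1-/- cells stably complemented with human TDP1 were seeded at 400 cells/well in medium containing 20 nM camptothecin, exposed to pin-transferred compounds, and grown at 37 °C for at least 48 hr. Viability was read as ATP luminescence.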
# IL1B secr inh: inflammasome signaling inhibition, IL-1 beta readout; THP-1 LPS/ATP IL-1B secretion, AlphaLISA, 16 h; active compounds read low; activity change, % at 57.5 µM; 360,000 compounds, 4.7% hits; in the data active = activity change below about -50%; inconclusive = mostly about -30% to -49%
#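 Secreted IL-1B measured by AlphaLISA bead assay after 16 h compound exposure of THP-1 cells; compounds (final up to 57.5 uM) added 1 h before LPS (250 ng/mL) and ATP (1.25 mM) stimulation; lower signal means less secretion.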
# TDP1 block: inhibitors of human tyrosyl-DNA phosphodiesterase TDP1; AID 485290; recombinant TDP1, AlphaScreen DNA substrate cleavage; Potency, µM (top dose mostly 130 µM), for the others: at the highest dose activity change, negative = inhibition, actives largely listed as inhibitors; 350,000 compounds, 0.28% hits; Q9NUW8; also: potency is read from the fitted curve at half-maximal effect; nearly all actives have a fitted effect of over 40% in size
#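 Steps: enzyme plus compound, 15 min RT; add biotin/phosphotyrosine-FITC oligonucleotide (15 nM final), react 5 min; add donor/acceptor beads (10 ug/ml final), 10 min; read AlphaScreen. Tdp1 at 1 nM final.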
# Six1-Eya2 blk: Six1/Eya2 interaction inhibition; Q15475+O00167; AlphaScreen GST-Six1/His-Eya2 binding, biochemical; active compounds read low; activity change, % (no concentration beside the values); 360,000 compounds, 0.56% hits; AID 651725; in the data active = activity change below about -65%; inconclusive = mostly about -30% to -63%
# Target sequence (O00167 whole entry, looked up): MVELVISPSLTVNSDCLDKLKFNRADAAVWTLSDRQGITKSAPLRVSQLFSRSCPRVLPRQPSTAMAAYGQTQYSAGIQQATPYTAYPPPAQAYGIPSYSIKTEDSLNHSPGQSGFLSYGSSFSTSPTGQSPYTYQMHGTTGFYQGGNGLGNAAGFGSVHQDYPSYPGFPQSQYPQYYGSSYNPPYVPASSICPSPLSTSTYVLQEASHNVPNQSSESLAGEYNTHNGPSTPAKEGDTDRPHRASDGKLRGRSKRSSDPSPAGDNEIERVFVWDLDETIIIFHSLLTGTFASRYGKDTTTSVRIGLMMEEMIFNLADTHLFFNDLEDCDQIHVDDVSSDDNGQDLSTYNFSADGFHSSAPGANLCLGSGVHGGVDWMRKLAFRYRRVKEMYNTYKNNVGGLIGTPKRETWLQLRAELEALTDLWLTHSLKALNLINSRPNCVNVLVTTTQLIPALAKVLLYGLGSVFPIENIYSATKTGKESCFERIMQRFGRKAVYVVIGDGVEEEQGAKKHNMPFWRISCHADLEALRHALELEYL
# Target sequence (Q15475 whole entry, looked up): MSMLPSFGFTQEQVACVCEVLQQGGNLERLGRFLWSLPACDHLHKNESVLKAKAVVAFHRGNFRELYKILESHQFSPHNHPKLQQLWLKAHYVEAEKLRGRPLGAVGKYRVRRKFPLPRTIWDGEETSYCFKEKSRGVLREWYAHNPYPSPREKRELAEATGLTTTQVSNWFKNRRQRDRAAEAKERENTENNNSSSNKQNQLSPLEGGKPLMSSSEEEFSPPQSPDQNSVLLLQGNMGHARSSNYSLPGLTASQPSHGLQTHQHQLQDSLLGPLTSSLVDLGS
#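 AlphaScreen luminescence read after one hour at 37 °C in darkness. Pin-transferred compounds met GST-Six1 and His-Eya2 protein (5X stock 250 nM/500 nM) plus glutathione donor and Ni-chelate acceptor beads (5X, 50 ug/mL).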
# Starred values were filed as active, the others as inactive; i = inactive; u = inconclusive; x = not tested or not shown; [ ] = remark or other dose. Shown are actives, neighbours in structure and some others; about 18% of the full set was active somewhere. Unless noted, calls follow the shape of the dose curve; as a rule, active = well fitted curve in the direction sought with a large enough effect; inconclusive = small, poorly fitted or top-dose-only effect, or another doubt; inactive = no such curve, though single readings can be large; an effect the other way counts as inactive or inconclusive. % is scaled to controls: 0 for no effect and ±100 for the full control effect.
SMILES,CtBP-E1A blk,DT40 TDP1 no CPT,DT40 TDP1 CPT,IL1B secr inh,TDP1 block,Six1-Eya2 blk
CCOc1ccccc1NC(C)C(=O)Nc1cc(C(F)(F)F)ccc1N1CCOCC1 (configuration not stated),-14,18µM*,u,11,4%,-5
COc1ccc(OCCC(=O)OCC(=O)NCc2ccco2)cc1,3,u,21µM*,6,x,-19
C=CCn1c(SCC(=O)Nc2c(C)nn(Cc3ccccc3)c2C)nnc1C(O)c1ccccc1 (configuration not stated),-7,-9%,-13%,2,5%,0
c1ccc(CCNc2nc(-c3ccccn3)cs2)cc1,-6,7.3µM*,u,0,-2%,-1
Cc1ccc(C(=O)NC(=S)NNC(=O)c2cccc([N+](=O)[O-])c2)cc1,x,u,u,34,x,-3
COc1ccc(CNC(=O)C(c2ccco2)N(Cc2cccs2)C(=O)Cc2cccs2)cc1 (configuration not stated),-7,u,u,-52*,-1%,-4
COc1cccc(/C=C2\SC(=S)N(CCCC(=O)N3CCCCC3)C2=O)c1,-9,u,u,5,11%,-1
COc1ccc(N2C(=S)NC(C)(C)CC2(C)c2ccc(OC(C)=O)cc2OC(C)=O)cc1 (configuration not stated),5,10%,13%,7,2%,-24
C[C@@H]1CC[C@@]2(OC1)O[C@H]1C[C@H]3[C@@H]4CC[C@H]5C[C@@H](O)CC[C@]5(C)[C@H]4CC(=O)[C@]3(C)[C@H]1[C@@H]2C,x,-10%[21.1 µM],17%[21.1 µM],x,x,x
CCOc1ccc(N2CC(c3nc(-c4cc(OC)c(OC)c(OC)c4)no3)CC2=O)cc1 (configuration not stated),x,26µM*,u,x,7%,x
CCc1ccc2oc(C(=O)NCc3ccc(S(N)(=O)=O)cc3)c(C)c2c1,5,-18%,-18%,22,3%,4
COC(=O)c1ccc(C(NC(=O)OCc2ccccc2)/C(F)=C/[C@@H](C)C(=O)NC2CCCCC2)cc1 (some centres not stated),x,x,x,x,6%,x
Cc1cn(C2CC(N=[N+]=[N-])C(CO)O2)c(=O)[nH]c1=O (configuration not stated),x,u,u,x,-6%[56.1 µM],x
Cc1ccc(/C=C2/SC(=S)N(CCC(=O)N3CCN(c4ccccc4)CC3)C2=O)cc1,x,x,x,x,-4%,x
CCc1nnc(NC(=O)CCC2CCCCC2)s1,11,-21%,0%,-1,x,6
CCOC(=O)c1scc(-c2ccccc2)c1S(=O)(=O)Nc1ccc(N(C)C)cc1,x,u,u,x,14%,x
O=C(CSc1nc2cc(Cl)c(Cl)cc2[nH]1)c1ccc2c(c1)OCO2,6,-5%,2%,-8,1%,0
CCOC(=O)C1(Cc2ccccc2C)CCCN(C(=O)c2ccc3nccnc3c2)C1 (configuration not stated),11,21µM*,u,-6,2%,-3
Cc1cccc(C(=O)NCc2cn3cccc(C)c3n2)c1,x,2%,-7%,x,11%,x
CCOc1ccc(OCCCC(=O)N(C)CC(=O)Nc2ccccc2Br)cc1,0,u,u,17,2%,-1
Cc1ccc(-c2cc(=O)c3cc(F)ccc3[nH]2)cc1,7,u,23µM*,31,1%,8
NC(=O)C1=C[C@H](c2ccc(Br)cc2)C[C@H](OCc2ccc(CO)cc2)O1,3,21µM*,13µM*,-13,5%,0
CCOC(=O)C1CCCN(CC(=O)Nc2c(C(=O)OC)[nH]c3ccc(Br)cc23)C1 (configuration not stated),1,21µM*,16µM*,24,9%,-12
CCCNC(=O)c1cc2c(c(-c3cccc(-c4ccccc4F)c3)n1)[C@@H](CCO)N(C(=O)CC1CC1)C2,6,u,26µM*,-16,x,-5
COc1cc(NC(=S)NCCCN(C)C)c(OC)cc1NC(=O)c1ccco1,-13,12%,2%,-6,x,-17
SMILES,CtBP-E1A blk,DT40 TDP1 no CPT,DT40 TDP1 CPT,IL1B secr inh,TDP1 block,Six1-Eya2 blk
CCC(=O)Nc1ccccc1-c1nc2ccccc2n(C(C)C(=O)Nc2cccc(Cl)c2C)c1=O (configuration not stated),x,u,u,x,-9%,x
O=C(Nc1ccncc1)C1CCN(S(=O)(=O)c2ccc(Cl)cc2)CC1,3,16µM*,23µM*,12,-6%[0.505 µM],1
O=C(c1ccc(CS(=O)c2ccccc2Cl)o1)N1CCN(c2ccccc2)CC1 (configuration not stated),-2,0.52µM*,0.82µM*,142,7%,1
Cc1ccc(CNC(=O)CCc2c(C)c3ccc(O)c(C)c3oc2=O)cc1,x,-2%,-5%,x,5%,x
COc1ccccc1CN1CC[C@@]2(CCCN(C(=O)c3c(C)noc3C)C2)C1,x,-17%,-4%,x,x,x
Cn1c(=O)[nH]c(=O)c2c1nc(N1CCCCC1)n2CCCSc1nc2ccccc2s1,-6,13µM*,13µM*,u,0%,0
C(=N\N1CCN(C2c3ccccc3-c3ccccc32)CC1)/c1ccccn1,-20,16µM*,21µM*,-14,6%,-7
Cc1cccc(N2CCN(S(=O)(=O)c3cc(C(=O)Nc4ccccc4Cl)ccc3F)CC2)c1C,x,23µM*,u,x,5%,x
CC(C)N(C(=O)COC(=O)c1cccc(C(=O)OCC(=O)N(C(C)C)C(C)C)n1)C(C)C,2,-3%,13%,0,2%,7
CC1(C(=O)NCCc2ccccc2)Cc2c(-c3cccc(C(N)=O)c3)ccnc2O1 (configuration not stated),-6,18µM*,u,29,x,-12
Cc1ccc(C(=O)NC(=S)Nc2ccc(Oc3ccc(Cl)cc3)cc2)cc1,-3,21µM*,u,0,4%,-9
CCCNC(=O)c1ccc(N2CCC3(CC2)CC(c2ccccc2)=NO3)c(NC(=O)c2ccco2)c1,x,16µM*,18µM*,-15,x,0
CCOC(=O)c1c(NC(=O)c2nc(SCC)ncc2Cl)sc(C(C)=O)c1C,x,-1%,1%,x,4%,x

# Screening results as filed in PubChem BioAssay.
